Structures are written as SMILES. Results filed as inconclusive are left out. Activity calls are given as the source filed them. The calls were made as follows, unless noted: active = hit-call score of the fitted dose curve at least 0.9, where 1 is the maximum; inactive = score below 0.9.

Experiment [1] concerns the target Estrogen-related receptor gamma (Homo sapiens) (UniProt P62508). Briefly: ATG_ERRg_TRANS: Attagene TRANS-FACTORIAL HepG2 Assay for human Estrogen-Related Receptor gamma (ERRg) (AID 2282977; active = hit-call score of the fitted dose curve at least 0.9, where 1 is the maximum;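 also: hits increase reporter signal over DMSO so potencies reflect activators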). To be noted: HepG2 Attagene TRANS reporter, ERRg transactivation. In short, it runs like this:
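Exogenous NR-Gal4 chimera activity was assessed in HepG2 cells bearing transfected GAL4-UAS reporters. After 24 h dosing, total RNA underwent RT-PCR, fluorescent primer extension and HpaI digestion before capillary electrophoresis, with gain of signal scored against DMSO.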

In experiment [2] the target is Glucocorticoid receptor (Homo sapiens) (UniProt P04150). Briefly: ATG_GR_TRANS: Attagene TRANS-FACTORIAL HepG2 Assay for human Glucocorticoid Receptor (GR) (AID 2282978; active = hit-call score of the fitted dose curve at least 0.9, where 1 is the maximum;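 also: activators score as hits since higher reporter transcript over DMSO is fitted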). To be noted: HepG2 Attagene TRANS GR reporter, mRNA transcription. In short, it runs like this:
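Multiplexed TRANS reporter system, HepG2; 24 h exposure; RNA → oligo(dT) RT → reporter-specific PCR → 6-FAM primer extension → HpaI cut → CE fluorescence. Gain-of-signal vs DMSO.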

The target of experiment [3] is Bile acid receptor (Homo sapiens) (UniProt Q96RI1). In words: ATG_FXR_TRANS: Attagene TRANS-FACTORIAL HepG2 Assay for Farnesoid X Receptor (FXR) (AID 2282979; active = hit-call score of the fitted dose curve at least 0.9, where 1 is the maximum;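 also: hits raise reporter mRNA above DMSO so AC50 marks FXR activation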). To be noted: HepG2 Attagene TRANS FXR-GAL4 reporter transcription. A digest of the protocol: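 After 24 h chemical treatment of transfected HepG2 cells, GAL4-UAS reporter transcripts driven by an exogenous FXR-GAL4 fusion were measured by RT-PCR and capillary electrophoresis. Increases over DMSO were fitted.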

In experiment [4] the target is Oxysterols receptor LXR-alpha (Homo sapiens) (UniProt Q13133). Briefly: ATG_LXRa_TRANS: Attagene TRANS-FACTORIAL HepG2 Assay for human Liver X Receptor alpha (LXRa) (AID 2282980; active = hit-call score of the fitted dose curve at least 0.9, where 1 is the maximum). To be noted: HepG2 Attagene TRANS reporter, LXRa transactivation. A digest of the protocol:
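In this multiplexed TRANS system, compounds act on HepG2 cells carrying GAL4-UAS reporter units and a receptor-GAL4 fusion for 24 h. Induced reporter RNA is amplified, fluorescently labelled and sized by capillary electrophoresis, with DMSO as baseline.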

Experiment [5] addresses Oxysterols receptor LXR-beta (Homo sapiens) (UniProt P55055). In words: ATG_LXRb_TRANS: Attagene TRANS-FACTORIAL HepG2 Assay for human Liver X Receptor beta (LXRb) (AID 2282981; active = hit-call score of the fitted dose curve at least 0.9, where 1 is the maximum). To be noted: HepG2 Attagene TRANS GAL4-LXRb reporter, mRNA. A digest of the protocol:
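After 24 h of chemical treatment, transfected HepG2 cells yield total RNA; reporter cDNA is PCR-amplified, FAM-labelled, HpaI-cut and run on capillary electrophoresis. Signal reflects chimeric LXRb-Gal4 activity on GAL4-UAS reporters.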

Experiment [6] is described as follows: ATG_M_32_TRANS: Attagene TRANS-FACTORIAL HepG2 Assay for M32 Transcription Factor (Internal Marker) (AID 2282984; active = hit-call score of the fitted dose curve at least 0.9, where 1 is the maximum;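 also: transcript level of a background control reporter unit measured by RT-PCR and capillary electrophoresis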). To be noted: HepG2 Attagene TRANS M32 internal marker reporter. In short, it runs like this:
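Cell-based TRANS-format assay in HepG2: exogenous chimeric GAL4 reporter units transiently expressed, compounds applied 24 h. Reporter mRNA detected by RT-PCR plus capillary electrophoresis; this readout is an internal background marker.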

The target in experiment [7] is Nuclear receptor subfamily 4 group A member 2 (Homo sapiens) (UniProt P43354). Briefly: ATG_NURR1_TRANS: Attagene TRANS-FACTORIAL HepG2 Assay for human Nuclear Receptor Related Protein 1 (NURR1) (AID 2282985; active = hit-call score of the fitted dose curve at least 0.9, where 1 is the maximum). To be noted: HepG2 Attagene TRANS reporter, mRNA readout. In short, it runs like this:
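Measures transcriptional activation by an exogenous NR-Gal4 chimera in transfected HepG2 liver cells. After 24 h, reporter RNA is reverse-transcribed, amplified and resolved by capillary electrophoresis; DMSO defines baseline.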

Experiment [8] has as its target Transcriptional activator Myb (Homo sapiens) (UniProt P10242). Briefly: ATG_Myb_CIS: Attagene CIS-FACTORIAL HepG2 Assay for human Myeloblastosis (Myb) Proto-Oncogene Transcription Factor (AID 2282986). Conditions: HepG2 Attagene CIS-FACTORIAL Myb reporter transcription; actives raise or lower the signal. In short, it runs like this: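 Endogenous transcription factor activity at a Myb-responsive cis element is reported in human liver HepG2 cells after 24 h chemical treatment. Reporter mRNA is detected by RT-PCR and capillary electrophoresis fluorescence, with DMSO as baseline.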

The target in experiment [9] is Nuclear respiratory factor 1 (Homo sapiens) (UniProt Q16656). In words: ATG_NRF1_CIS: Attagene CIS-FACTORIAL HepG2 Assay for human Nuclear Respiratory Factor 1 (NRF1) Orphan Gene (AID 2282987). To be noted: HepG2 NRF1 cis-element reporter, Attagene multiplex; actives raise or lower the signal. In short, it runs like this:
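Human hepatoma HepG2 cells carrying transfected promoter-regulated reporter units were incubated with test chemicals for 24 h. Reporter transcripts were measured by RT-PCR plus capillary electrophoresis, and endpoints derived by bidirectional fitting with DMSO as baseline.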

Experiment [10] can be described thus: ATG_NFI_CIS: Attagene CIS-FACTORIAL HepG2 Assay for human Nuclear Factor I (NFI) (AID 2282989). Conditions: HepG2 cis-regulatory reporter, NFI response element transcription; actives raise or lower the signal. In short, it runs like this: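 Transient MRTU transfection of HepG2 → 24 h chemical dosing → total RNA, oligo(dT) RT → PCR, 6-FAM primer extension, HpaI cut → capillary electrophoresis. Endpoint fitted bidirectionally relative to DMSO.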

For experiment [11], the target named is Myc proto-oncogene protein (Homo sapiens) (UniProt P01106). In words: ATG_Myc_CIS: Attagene CIS-FACTORIAL HepG2 Assay for human Myelocytomatosis (Myc) Proto-Oncogene Transcription Factor (AID 2282990). Conditions: HepG2, Attagene cis-reporter transcription factor activity; actives raise or lower the signal. In short, it runs like this:
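HepG2, transient MRTU transfection (cis promoters, endogenous TFs); 24 h dosing; TriZol RNA → oligo(dT) RT → PCR → 6-FAM primer extension → HpaI cut → CE. Bidirectional fit vs DMSO.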

Experiment [12] can be described thus: ATG_NF_kB_CIS: Attagene CIS-FACTORIAL HepG2 Assay for human Nuclear Factor Kappa B (NF-kB) (AID 2282991). To be noted: HepG2 Attagene cis-factorial NF-kB reporter mRNA; actives raise or lower the signal. A digest of the protocol:
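Multiplexed cis-reporter assay in transiently transfected HepG2. 24 h treatment; RNA isolated, RT-PCR, labelled fragments resolved by CE. DMSO baseline.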

The nature of experiment [13]: ATG_Oct_MLP_CIS: Attagene CIS-FACTORIAL HepG2 Assay for human Octamer-Binding Transcription Factor (Oct) (AID 2282993). Conditions: HepG2 Attagene cis-factorial Oct reporter, mRNA; actives raise or lower the signal. In short, it runs like this:
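Transient MRTU transfection of HepG2 → 24 h compound treatment → RNA isolation, reverse transcription, PCR → 6-FAM primer extension, HpaI digest → capillary electrophoresis. Activity fitted both directions against DMSO.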

Experiment [14] addresses Cellular tumor antigen p53 (Homo sapiens) (UniProt P04637). In words: ATG_p53_CIS: Attagene CIS-FACTORIAL HepG2 Assay for human p53 Transcription Factor (AID 2282994). Conditions: HepG2 p53 cis-element reporter, Attagene mRNA; actives raise or lower the signal. A digest of the protocol:
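Steps: transfect HepG2 with multiplexed cis reporter constructs; dose chemicals 24 h; extract RNA, reverse-transcribe, PCR-amplify reporter sequences; FAM-label, HpaI-digest, resolve fragments by CE. Activity fitted both directions relative to DMSO.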

A short description of experiment [15]: BSK_3C_TissueFactor: BioMAP Diversity Plus: 3C Assay for Tissue Factor Biomarker Activity (AID 2282997). To be noted: BioMAP 3C HUVEC, tissue factor biomarker readout; actives raise or lower the signal. A digest of the protocol:
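In this endothelial system, HUVEC are treated for 24 h and Tissue Factor is assessed by ELISA, normalised to DMSO.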

Experiment [16] in a line: BSK_3C_uPAR: BioMAP Diversity Plus: 3C Assay for Urokinase-type plasminogen activator receptor (uPAR) Biomarker Activity (AID 2282998). To be noted: BioMAP 3C HUVEC, uPAR biomarker ELISA; actives raise or lower the signal. In short, it runs like this:
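ELISA readout of uPAR on human vascular endothelium (umbilical vein primary cells), taken 24 h after chemical dosing. Increases and decreases are both fitted relative to DMSO vehicle.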
A general note: ELISA stands for enzyme-linked immunosorbent assay.

Experiment [17] in a line: BSK_3C_VCAM1: BioMAP Diversity Plus: 3C Assay for Vascular cell adhesion molecule 1 (VCAM1) Biomarker Activity (AID 2282999). To be noted: BioMAP 3C HUVEC, VCAM1 ELISA, cytokine-stimulated; actives raise or lower the signal. A digest of the protocol: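 Activity fitted in both directions relative to DMSO, with ELISA measurement of the surface marker on primary HUVEC (3C) at 24 h post-treatment; parallel SRB staining (0.1% SRB, TCA-fixed, 560 nm) flagged overt cytotoxicity.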

Experiment [18] can be described thus: ATG_M_06_TRANS: Attagene TRANS-FACTORIAL HepG2 Assay for M06 Transcription Factor (Internal Marker) (AID 2282983; active = hit-call score of the fitted dose curve at least 0.9, where 1 is the maximum;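 also: reporter transcript level by RT-PCR then capillary electrophoresis fluorescence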). Conditions: HepG2 Attagene TRANS M06 internal marker reporter. In short, it runs like this:
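Multi-reporter-transfected HepG2, 24 h treatment; reporter transcripts quantified via RT-PCR, primer-extension labelling and CE. DMSO-normalized gain-of-signal fit.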

The nature of experiment [19]: ATG_NRF2_ARE_CIS: Attagene CIS-FACTORIAL HepG2 Assay for human Nuclear Factor Erythroid 2 Related Factor 2 (NFR2) response to Antioxidant Response Elements (ARE) (AID 2282992).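 As to AC50: reporter mRNA level measured by RT-PCR and capillary electrophoresis fluorescence.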 Conditions: HepG2 Attagene ARE/NRF2 reporter, transcription factor activity; actives raise or lower the signal. A digest of the protocol: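 Endogenous transcription factor activity in human liver HepG2 cells is tracked via a cis-element-driven reporter within a multiplexed set. mRNA induction is read by RT-PCR and capillary electrophoresis after 24 h, with DMSO as baseline.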

For experiment [20], the target named is Hepatocyte nuclear factor 4-alpha (Homo sapiens) (UniProt P41235). Briefly: ATG_HNF4a_TRANS: Attagene TRANS-FACTORIAL HepG2 Assay for human Hepatocyte Nuclear Factor 4 alpha (HNF4a) (AID 2282982; active = hit-call score of the fitted dose curve at least 0.9, where 1 is the maximum). To be noted: HepG2 HNF4a transactivation reporter, mRNA readout. A digest of the protocol:
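Multiplexed reporter assay: transfected HepG2, 24 h exposure, total RNA → oligo(dT) RT → PCR → 6-FAM extension → HpaI digest → CE fluorescence. DMSO = negative control.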

Transcriptional activator Myb (Homo sapiens), sequence (P10242 whole entry, looked up): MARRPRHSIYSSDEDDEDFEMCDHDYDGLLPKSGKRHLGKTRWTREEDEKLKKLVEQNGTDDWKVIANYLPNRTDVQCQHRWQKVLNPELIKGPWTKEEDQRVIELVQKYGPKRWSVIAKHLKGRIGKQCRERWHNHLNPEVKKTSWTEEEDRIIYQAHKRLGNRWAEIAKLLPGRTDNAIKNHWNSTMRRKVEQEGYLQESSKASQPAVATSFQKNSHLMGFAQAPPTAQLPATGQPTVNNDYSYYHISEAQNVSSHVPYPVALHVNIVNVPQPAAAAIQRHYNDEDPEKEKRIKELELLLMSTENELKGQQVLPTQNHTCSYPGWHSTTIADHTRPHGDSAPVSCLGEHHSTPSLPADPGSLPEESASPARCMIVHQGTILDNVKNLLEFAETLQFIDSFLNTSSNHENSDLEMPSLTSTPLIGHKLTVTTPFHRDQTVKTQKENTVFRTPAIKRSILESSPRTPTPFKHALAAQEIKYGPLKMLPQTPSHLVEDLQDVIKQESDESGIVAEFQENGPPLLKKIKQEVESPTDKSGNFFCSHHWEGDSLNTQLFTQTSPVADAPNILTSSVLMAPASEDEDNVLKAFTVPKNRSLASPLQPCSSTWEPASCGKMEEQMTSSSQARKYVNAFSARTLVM
Hepatocyte nuclear factor 4-alpha (Homo sapiens), sequence (P41235 whole entry, looked up): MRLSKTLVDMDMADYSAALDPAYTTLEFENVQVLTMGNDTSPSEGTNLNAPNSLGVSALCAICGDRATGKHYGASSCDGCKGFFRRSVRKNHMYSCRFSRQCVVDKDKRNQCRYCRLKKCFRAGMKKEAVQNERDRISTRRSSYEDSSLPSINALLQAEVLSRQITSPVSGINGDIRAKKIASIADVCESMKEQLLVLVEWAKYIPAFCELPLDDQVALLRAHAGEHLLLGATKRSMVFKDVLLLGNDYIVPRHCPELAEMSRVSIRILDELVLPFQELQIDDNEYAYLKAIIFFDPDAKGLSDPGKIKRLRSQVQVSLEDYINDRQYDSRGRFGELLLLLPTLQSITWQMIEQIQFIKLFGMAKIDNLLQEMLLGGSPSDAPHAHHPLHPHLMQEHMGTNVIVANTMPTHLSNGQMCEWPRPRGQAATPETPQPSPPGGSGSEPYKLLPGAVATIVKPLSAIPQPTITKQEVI
Cellular tumor antigen p53 (Homo sapiens), sequence (P04637 whole entry, looked up, the tested form may be a part): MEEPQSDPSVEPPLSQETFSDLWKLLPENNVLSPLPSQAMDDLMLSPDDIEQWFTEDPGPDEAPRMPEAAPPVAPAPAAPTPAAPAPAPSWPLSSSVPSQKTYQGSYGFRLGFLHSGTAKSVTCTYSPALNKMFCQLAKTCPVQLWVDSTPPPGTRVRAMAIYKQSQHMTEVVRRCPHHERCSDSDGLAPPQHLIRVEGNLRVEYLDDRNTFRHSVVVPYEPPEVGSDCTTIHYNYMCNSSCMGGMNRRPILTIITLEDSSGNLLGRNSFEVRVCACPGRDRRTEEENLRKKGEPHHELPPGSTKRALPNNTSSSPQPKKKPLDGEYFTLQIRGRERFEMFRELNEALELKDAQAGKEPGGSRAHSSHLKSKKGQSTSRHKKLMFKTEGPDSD
Nuclear respiratory factor 1 (Homo sapiens), sequence (Q16656 whole entry, looked up): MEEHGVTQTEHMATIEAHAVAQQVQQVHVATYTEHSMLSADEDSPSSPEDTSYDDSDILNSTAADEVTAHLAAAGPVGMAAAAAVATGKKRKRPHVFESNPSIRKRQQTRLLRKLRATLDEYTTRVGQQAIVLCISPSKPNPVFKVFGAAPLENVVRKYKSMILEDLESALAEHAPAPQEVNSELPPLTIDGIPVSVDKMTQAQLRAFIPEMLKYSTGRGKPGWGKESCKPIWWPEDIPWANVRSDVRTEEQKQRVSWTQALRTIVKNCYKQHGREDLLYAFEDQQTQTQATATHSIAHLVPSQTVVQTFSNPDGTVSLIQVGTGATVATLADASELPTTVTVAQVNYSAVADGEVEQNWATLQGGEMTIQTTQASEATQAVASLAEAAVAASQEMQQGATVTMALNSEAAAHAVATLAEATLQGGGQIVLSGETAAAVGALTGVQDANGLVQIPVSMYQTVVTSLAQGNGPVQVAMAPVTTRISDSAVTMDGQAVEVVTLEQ
Myc proto-oncogene protein (Homo sapiens), sequence (P01106 whole entry, looked up): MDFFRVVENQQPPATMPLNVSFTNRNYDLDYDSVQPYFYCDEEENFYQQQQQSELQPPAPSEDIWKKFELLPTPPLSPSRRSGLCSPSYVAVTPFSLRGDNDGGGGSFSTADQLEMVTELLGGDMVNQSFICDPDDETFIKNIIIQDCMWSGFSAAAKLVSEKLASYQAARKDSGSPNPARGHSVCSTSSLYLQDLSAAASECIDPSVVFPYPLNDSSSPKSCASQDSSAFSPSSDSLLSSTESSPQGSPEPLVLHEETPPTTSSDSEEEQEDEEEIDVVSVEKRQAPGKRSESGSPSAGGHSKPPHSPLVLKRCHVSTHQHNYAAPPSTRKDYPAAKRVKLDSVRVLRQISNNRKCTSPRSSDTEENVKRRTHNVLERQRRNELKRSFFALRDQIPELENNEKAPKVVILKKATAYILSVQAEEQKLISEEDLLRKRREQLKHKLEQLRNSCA
Nuclear receptor subfamily 4 group A member 2 (Homo sapiens), sequence (P43354 whole entry, looked up, the tested form may be a part): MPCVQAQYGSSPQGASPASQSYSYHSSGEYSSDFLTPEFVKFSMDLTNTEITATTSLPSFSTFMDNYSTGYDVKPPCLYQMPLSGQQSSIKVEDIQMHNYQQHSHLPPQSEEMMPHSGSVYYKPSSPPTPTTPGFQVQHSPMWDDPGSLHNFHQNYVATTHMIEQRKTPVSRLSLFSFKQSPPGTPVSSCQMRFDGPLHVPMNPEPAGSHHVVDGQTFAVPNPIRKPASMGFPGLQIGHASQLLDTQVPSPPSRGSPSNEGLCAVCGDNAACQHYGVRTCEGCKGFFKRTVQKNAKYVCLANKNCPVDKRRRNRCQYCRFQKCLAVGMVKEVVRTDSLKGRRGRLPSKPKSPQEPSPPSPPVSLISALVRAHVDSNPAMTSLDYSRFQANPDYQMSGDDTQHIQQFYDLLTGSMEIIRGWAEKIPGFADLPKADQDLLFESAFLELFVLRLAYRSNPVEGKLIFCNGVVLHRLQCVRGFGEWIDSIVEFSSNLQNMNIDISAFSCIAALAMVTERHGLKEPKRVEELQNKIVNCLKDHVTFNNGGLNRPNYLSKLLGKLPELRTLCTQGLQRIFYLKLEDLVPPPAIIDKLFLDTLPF
Bile acid receptor (Homo sapiens), sequence (Q96RI1 whole entry, looked up, the tested form may be a part): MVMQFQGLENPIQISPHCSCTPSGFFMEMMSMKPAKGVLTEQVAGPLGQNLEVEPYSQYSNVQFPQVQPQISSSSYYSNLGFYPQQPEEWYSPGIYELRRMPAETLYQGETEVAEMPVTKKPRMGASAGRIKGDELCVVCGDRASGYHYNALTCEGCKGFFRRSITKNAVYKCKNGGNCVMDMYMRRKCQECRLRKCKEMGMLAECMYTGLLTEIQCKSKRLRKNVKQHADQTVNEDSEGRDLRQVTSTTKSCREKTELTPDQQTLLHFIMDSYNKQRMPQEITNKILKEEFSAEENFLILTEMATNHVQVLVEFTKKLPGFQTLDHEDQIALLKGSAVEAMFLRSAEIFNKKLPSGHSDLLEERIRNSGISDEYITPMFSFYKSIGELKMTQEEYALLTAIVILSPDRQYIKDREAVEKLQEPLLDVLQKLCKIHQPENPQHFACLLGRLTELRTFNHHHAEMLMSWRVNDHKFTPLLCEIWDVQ
Glucocorticoid receptor (Homo sapiens), sequence (P04150 whole entry, looked up): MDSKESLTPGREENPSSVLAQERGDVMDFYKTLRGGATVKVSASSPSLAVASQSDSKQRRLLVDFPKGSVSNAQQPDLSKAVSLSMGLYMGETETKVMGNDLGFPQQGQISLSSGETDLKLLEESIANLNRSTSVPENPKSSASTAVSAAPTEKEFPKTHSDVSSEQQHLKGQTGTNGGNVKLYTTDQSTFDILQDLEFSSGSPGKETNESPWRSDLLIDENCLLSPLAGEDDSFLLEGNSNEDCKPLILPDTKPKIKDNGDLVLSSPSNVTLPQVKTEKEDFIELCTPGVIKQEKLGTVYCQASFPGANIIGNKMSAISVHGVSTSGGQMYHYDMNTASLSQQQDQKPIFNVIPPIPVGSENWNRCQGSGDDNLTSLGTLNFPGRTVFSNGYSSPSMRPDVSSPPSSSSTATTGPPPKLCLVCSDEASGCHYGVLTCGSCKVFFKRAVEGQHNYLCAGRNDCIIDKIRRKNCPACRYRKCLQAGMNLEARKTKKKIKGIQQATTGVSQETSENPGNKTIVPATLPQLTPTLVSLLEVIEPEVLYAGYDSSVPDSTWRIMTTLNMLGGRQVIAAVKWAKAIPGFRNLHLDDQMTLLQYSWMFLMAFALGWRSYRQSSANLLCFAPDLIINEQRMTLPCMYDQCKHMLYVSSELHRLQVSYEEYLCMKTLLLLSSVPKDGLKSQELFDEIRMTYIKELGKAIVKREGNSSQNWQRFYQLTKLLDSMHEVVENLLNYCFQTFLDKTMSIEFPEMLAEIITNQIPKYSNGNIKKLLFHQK
Estrogen-related receptor gamma (Homo sapiens), sequence (P62508 whole entry, looked up, the tested form may be a part): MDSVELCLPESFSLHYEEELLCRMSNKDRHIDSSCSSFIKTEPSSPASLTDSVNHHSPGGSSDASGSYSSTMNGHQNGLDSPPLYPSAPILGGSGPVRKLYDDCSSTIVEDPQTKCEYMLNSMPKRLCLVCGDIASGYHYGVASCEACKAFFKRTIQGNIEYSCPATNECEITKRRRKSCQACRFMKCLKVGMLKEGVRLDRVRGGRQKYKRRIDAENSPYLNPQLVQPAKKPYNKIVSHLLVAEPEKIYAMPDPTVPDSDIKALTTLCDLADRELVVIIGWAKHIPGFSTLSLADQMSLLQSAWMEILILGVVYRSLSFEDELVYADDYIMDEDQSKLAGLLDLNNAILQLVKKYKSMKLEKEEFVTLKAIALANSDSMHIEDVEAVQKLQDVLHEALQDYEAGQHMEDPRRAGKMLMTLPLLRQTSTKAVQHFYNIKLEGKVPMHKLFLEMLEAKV

As usually defined, the AC50 is the midpoint of the concentration-response curve, whichever way the signal moves. As for `O=S1(=O)CC(Cl)(Cl)C(Cl)(Cl)C1`, the result in experiment [1], in experiment [2], in experiment [3], in experiment [4], in experiment [5] and in experiment [6] was inactive. The compound was classed as inactive in [7], in [8], in [9], in experiment [10], in experiment [11] and in experiment [12]. For the same compound, the call in [13] was inactive. The AC50 in experiment [14] was 2670 nM (active); in [15], 556 nM (active); in [16] it was 695 nM (active); in experiment [17], 618 nM (active).

Regarding `O=C1CCC(=O)N1`, the compound was called inactive in [1], in experiment [2], in [3], in [4], in experiment [18] and in experiment [6]. In addition, the compound was called inactive in [7], in experiment [8], in experiment [9], in experiment [10], in [11] and in experiment [12]. The call in experiment [19] and in [14] was inactive.

Take `CCCCCCCCCO`: the call in experiment [1], in experiment [2], in [3], in experiment [5], in [8] and in experiment [11] was inactive. Also, the compound was classed as inactive in experiment [13] and in experiment [14].

Take `O=C1CCCCCCCCCCCC(=O)OCCO1`: the compound was classed as inactive in experiment [1], in experiment [2], in experiment [5], in [20], in experiment [6] and in [7]. In addition, the call in experiment [9], in experiment [10], in [11], in experiment [19] and in experiment [13] was inactive.

On to `O=C(O)CS`, for which the result in [1], in experiment [2], in [20], in experiment [18], in [7] and in experiment [8] was inactive. In addition, the compound was classed as inactive in experiment [9], in [10], in experiment [12], in experiment [19] and in experiment [13].

As for `CCC(C)(C)C1CCC(=O)CC1`, the result in [1], in experiment [5], in experiment [18], in experiment [8], in [9] and in experiment [11] was inactive. The call in experiment [12], in experiment [19], in experiment [13] and in experiment [14] was inactive.

`CCOc1ccc(NC(C)=O)cc1`: the outcome in [1], in experiment [2], in experiment [20], in experiment [6], in experiment [8] and in experiment [9] was inactive. In addition, the result in experiment [10], in experiment [11], in experiment [19], in experiment [13] and in [14] was inactive.

On to `CCOCC(C)O` (configuration not stated), for which the compound was called inactive in experiment [1], in [4], in [5], in experiment [20], in experiment [6] and in [7]. For the same compound, the call in [8], in [9], in experiment [10], in experiment [11], in experiment [19] and in experiment [13] was inactive.

Regarding `ClCCOCCOCCCl`, the outcome in [1], in experiment [5], in experiment [20], in [18], in [7] and in experiment [8] was inactive. Also, the result in experiment [9], in [10], in experiment [11], in [13] and in experiment [14] was inactive. In addition, the AC50 in experiment [19] is 54700 nM (active).

For `CCCCCCCCOS(=O)(=O)O`, the compound was called inactive in [1], in experiment [2], in experiment [3], in [18], in experiment [6] and in experiment [8]. Also, the result in experiment [9], in experiment [10], in [11], in experiment [12] and in experiment [13] was inactive.

Values taken from PubChem BioAssay (EPA / NIEHS).
